We go through 14 compounds from PubChem BioAssay (EPA / NIEHS).

Each structure is given as a SMILES string. Several values for one entry are separate records, joined by “and”; a condition that tells them apart may be missing. Equal values may be shown once. The source holds several records for some structures; these can differ, active in one and inactive in another. Activity calls are given as the source filed them. How the source made its calls: active means hit-call score of the fitted dose curve at least 0.9, where 1 is the maximum; inactive means score below 0.9.

By AC50 is commonly meant the concentration giving half of the maximal activity seen.

Read-out in assay [1]: TIMP metallopeptidase inhibitor 2 (TIMP2), TIMP2 (gene 7077)
As to the kind of experiment: BSK_KF3CT_TIMP2: BioMAP Diversity Plus: KF3CT Assay for TIMP metallopeptidase inhibitor 2 (TIMP2) Biomarker Activity (AID 2283071). The note with it: primary human keratinocytes with fibroblasts; actives raise or lower the signal. Summed up:
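Chemicals were dosed onto human skin primary co-cultures of keratinocytes and foreskin fibroblasts, and TIMP-2 was measured by ELISA after 24 hours. Activity in either direction was fitted relative to DMSO.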

Read-out in assay [2]: C-C motif chemokine 2 (Homo sapiens) (UniProt P13500)
Kind of assay: BSK_KF3CT_MCP1: BioMAP Diversity Plus: KF3CT Assay for Monocyte Chemoattractant Protein 1 (MCP1/CCL2) Biomarker Activity (AID 2283073). The note with it: primary human keratinocytes with fibroblasts; actives raise or lower the signal. The gist of the method: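 ELISA readout of MCP-1 after 24 h chemical dosing of a human skin primary co-culture of keratinocytes and foreskin fibroblasts. Activity was fitted in both directions against DMSO.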

Read-out in assay [3]: Matrix Metallopeptidase 9 (MMP9), MMP9 (gene 4318)
As to the kind of experiment: BSK_KF3CT_MMP9: BioMAP Diversity Plus: KF3CT Assay for Matrix Metallopeptidase 9 (MMP9) Biomarker Activity (AID 2283074).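 On AC50: MMP9 protein level quantified by ELISA in the co-culture.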 The note with it: primary human keratinocytes with fibroblasts; actives raise or lower the signal. The gist of the method: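 ELISA read-out of MMP-9 at 24 h post-dosing in a co-culture of human skin keratinocytes and foreskin fibroblasts. Gain or loss of signal was fitted in both directions against DMSO.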

Read-out in assay [4]: urokinase plasminogen activator (uPA), PLAU (gene 5328)
Kind of assay: BSK_KF3CT_uPA: BioMAP Diversity Plus: KF3CT Assay for urokinase plasminogen activator (uPA) Biomarker Activity (AID 2283075). The note with it: primary human keratinocytes with fibroblasts; actives raise or lower the signal. Summed up:
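Skin co-culture (keratinocytes + foreskin fibroblasts), human primary; 24 h post-dose; uPA by ELISA; gain/loss fit vs DMSO baseline.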

Read-out in a further assay: CD40, CD40 (gene 958)
Kind of assay: BSK_LPS_CD40: BioMAP Diversity Plus: LPS Assay for CD40 Biomarker Activity (AID 2283076). As to conditions: primary human HUVEC with PBMC; actives raise or lower the signal. Summed up: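 Cells were dosed, incubated 24 h, then assayed for CD40 by ELISA. Gain or loss of signal was analysed relative to DMSO controls. The culture paired human umbilical vein endothelium with peripheral blood mononuclear cells.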

Read-out in assay [5]: E-selectin (Homo sapiens) (UniProt P16581)
As to the kind of experiment: BSK_LPS_Eselectin: BioMAP Diversity Plus: LPS Assay for Eselectin Biomarker Activity (AID 2283077). The note with it: primary human HUVEC with PBMC; actives raise or lower the signal. The gist of the method: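 Primary human vascular co-culture (endothelium plus PBMC) was dosed with chemical, then E-selectin quantified by ELISA at 24 h. Endpoint values derive from bidirectional curve fitting relative to DMSO.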

Read-out in assay [6]: Interleukin-8 (IL8), CXCL8 (gene 3576)
Kind of assay: BSK_LPS_IL8: BioMAP Diversity Plus: LPS Assay for Interleukin-8 (IL8) Biomarker Activity (AID 2283078). As to conditions: primary human HUVEC with PBMC; actives raise or lower the signal. The gist of the method: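 Readout is IL-8 by ELISA, taken 24 h after compounds were added to LPS-stimulated endothelial/PBMC co-cultures. Both increases and decreases relative to DMSO control were scored through bidirectional fitting.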

Assay [7] in a line: BSK_LPS_SRB: Viability Assessment in the BioMAP Diversity Plus: LPS Assay (AID 2283079).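 Further: total protein by sulforhodamine B absorbance as a cytotoxicity measure; measured one day after compound addition.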 The note with it: primary human HUVEC with PBMC. Summed up: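 Readout is SRB absorbance at 560 nm (0.1% stain, TCA-fixed parallel cultures) as a total-protein cytotoxicity measure. Cells: primary human umbilical vein endothelium plus peripheral blood mononuclear cells, 24 h after chemical exposure; DMSO served as baseline.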

Read-out in assay [8]: Interleukin-1 alpha (IL1a), IL1A (gene 3552)
As to the kind of experiment: BSK_LPS_IL1a: BioMAP Diversity Plus: LPS Assay for Interleukin-1 alpha (IL1a) Biomarker Activity (AID 2283080). As to conditions: primary human HUVEC with PBMC; actives raise or lower the signal. The gist of the method:
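ELISA read-out of IL-1 alpha from a human primary vascular co-culture (endothelium plus PBMC) under LPS, sampled 24 hours post-dosing. Activity was fitted in both directions relative to DMSO controls.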

Read-out in assay [9]: Transforming growth factor beta 1 (TGFb1), TGFB1 (gene 7040)
As to the kind of experiment: BSK_KF3CT_TGFb1: BioMAP Diversity Plus: KF3CT Assay for Transforming growth factor beta 1 (TGFb1) Biomarker Activity (AID 2283072). As to conditions: primary human keratinocytes with fibroblasts; actives raise or lower the signal. The gist of the method:
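KF3CT co-culture (keratinocytes + fibroblasts), 24 h exposure → TGF-b1 ELISA → bidirectional fit, DMSO = baseline. Parallel SRB total-protein staining (0.1% SRB, 10% TCA fixation, 560 nm) for cytotoxicity.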

Sequence of E-selectin (Homo sapiens) (P16581 whole entry, looked up): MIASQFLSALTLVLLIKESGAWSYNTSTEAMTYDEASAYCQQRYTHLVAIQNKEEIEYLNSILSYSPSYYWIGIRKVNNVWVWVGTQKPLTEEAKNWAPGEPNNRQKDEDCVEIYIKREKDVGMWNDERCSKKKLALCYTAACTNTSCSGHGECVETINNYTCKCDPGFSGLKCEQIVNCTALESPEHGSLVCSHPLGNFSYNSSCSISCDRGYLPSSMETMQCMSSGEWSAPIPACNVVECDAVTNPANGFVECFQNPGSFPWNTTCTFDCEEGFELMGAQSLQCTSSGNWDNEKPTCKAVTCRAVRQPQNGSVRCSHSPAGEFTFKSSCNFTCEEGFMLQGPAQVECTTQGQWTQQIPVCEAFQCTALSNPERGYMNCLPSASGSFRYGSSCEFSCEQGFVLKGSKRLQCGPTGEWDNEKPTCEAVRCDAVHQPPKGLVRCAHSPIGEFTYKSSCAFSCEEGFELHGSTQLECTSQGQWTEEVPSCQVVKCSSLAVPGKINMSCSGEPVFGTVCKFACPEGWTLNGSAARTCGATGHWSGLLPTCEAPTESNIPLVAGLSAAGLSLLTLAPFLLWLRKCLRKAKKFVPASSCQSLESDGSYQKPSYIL

Take `CCCCCCCCCCCC`: the half-maximal activity concentration (AC50) in [1] is 7.91 µM (active) and 9.05 µM (active); in assay [2], 6.76 µM (active) and 8.48 µM (active); in assay [3] it was 6.78 µM (active) and 7.3 µM (active); in assay [4] it was 11.1 µM (active); with CD40, CD40 (gene 958), 20 µM (active); in assay [5], 30.5 µM (active) and 32.7 µM (active). Also, the AC50 was 33.1 µM (active) and 30.7 µM (active) in assay [6]; 14.4 µM (active) and 29.6 µM (active) in [8]. Besides, the outcome with CD40, CD40 (gene 958) was “inactive”; in assay [7], “inactive”.

`O=C(O)CCC(F)(F)C(F)(F)C(F)(F)C(F)(F)C(F)(F)C(F)(F)F`: the outcome in assay [1] is “inactive”; in assay [2], “inactive”; in assay [3], “inactive”; in assay [4], “inactive”; in the assay with CD40, CD40 (gene 958), “inactive”; in [5], “inactive”. The result in assay [7] and in [8] was inactive. For the same compound, the AC50 was 15.6 µM (active) in the assay with CD40, CD40 (gene 958); 30 µM (active) and 51.1 µM (active) and 38.9 µM (active) in assay [6]; 12.9 µM (active) and 30 µM (active) in assay [8].

Take `CC1=NN(c2ccccc2)C(=O)C1`: the outcome is “inactive” in assay [1]; “inactive” in [9]; “inactive” in assay [2]; “inactive” in [3]; “inactive” in [4]; “inactive” in the assay with CD40, CD40 (gene 958). In addition, the outcome in [5], in [6], in assay [7] and in assay [8] was inactive.

On to `O=C(O)C(F)(F)OC(F)(F)C(F)(F)OC(F)(F)C(F)(F)OC(F)(F)C(F)(F)C(F)(F)C(F)(F)F`, for which the AC50 in assay [1] was 8.14 µM (active) and 7.33 µM (active); in assay [2], 8.05 µM (active) and 8.01 µM (active); in assay [3], 8.13 µM (active) and 8.24 µM (active); in assay [4], 14.5 µM (active) and 15.7 µM (active); in the assay with CD40, CD40 (gene 958), 30 µM (active) and 36.5 µM (active); in [5], 54.1 µM (active) and 50.8 µM (active). In addition, the AC50 in [6] was 47.5 µM (active) and 26 µM (active); in assay [7], 54.4 µM (active) and 50.9 µM (active); in assay [8], 44.4 µM (active) and 40.1 µM (active).

With `CCCCCCCCCCCCOS(=O)(=O)O`, the concentration at half-maximal activity (AC50) in [1] is 29.3 µM (active); in assay [9], 33.4 µM (active); in assay [2] it was 20 µM (active); in assay [3] it was 30.9 µM (active); in assay [4] it was 31.1 µM (active). For the same compound, the outcome with CD40, CD40 (gene 958) was “inactive”; in [5] it was “inactive”; in assay [6], “inactive”; in assay [8], “inactive”.

With `C=CC(=O)OCCC(F)(F)C(F)(F)C(F)(F)C(F)(F)C(F)(F)C(F)(F)C(F)(F)C(F)(F)F`, the outcome was “inactive” in [1]; “inactive” in assay [2]; “inactive” in [4]; “inactive” with CD40, CD40 (gene 958); “inactive” in [5]; “inactive” in [6]. The outcome in assay [7] and in [8] was inactive. Moreover, in assay [3], the AC50 was 12.6 µM (active) and 8.83 µM (active).

Turning to `O=C(c1ccccc1)c1ccccc1`, the outcome in assay [1] was “inactive”; in assay [9], “inactive”; in assay [2], “inactive”; in [3], “inactive”; in assay [4] it was “inactive”; in the assay with CD40, CD40 (gene 958), “inactive”. The outcome in assay [5], in assay [6], in [7] and in [8] was inactive.

`NC(=NCCCCCCN=C(N)/N=C(\N)Nc1ccc(Cl)cc1)/N=C(\N)Nc1ccc(Cl)cc1`: the concentration at half-maximal activity (AC50) is 5.01 µM (active) in assay [1]; 2.35 µM (active) in assay [9]; 6.01 µM (active) in assay [2]; 2.67 µM (active) in assay [3]; 4.99 µM (active) in assay [4]; 5.33 µM (active) with CD40, CD40 (gene 958). Besides, the concentration at half-maximal activity (AC50) in [6] is 2.36 µM (active); in assay [7] it was 5.33 µM (active); in assay [8], 4.94 µM (active).

On to `O=C1c2ccc(O)c(O)c2C(=O)c2c(O)ccc(O)c21`, for which the outcome in [1] is “inactive”; in [9] it was “inactive”; in [2], “inactive”; in assay [3], “inactive”; in assay [4] it was “inactive”; with CD40, CD40 (gene 958), “inactive”. For the same compound, the result in assay [5], in assay [6], in assay [7] and in assay [8] was inactive.

For `O=P(O)(O)CCC(F)(F)C(F)(F)C(F)(F)C(F)(F)C(F)(F)C(F)(F)C(F)(F)C(F)(F)F`, the outcome in assay [1] was “inactive”; in assay [2], “inactive”; in assay [3], “inactive”; in assay [4] it was “inactive”; with CD40, CD40 (gene 958), “inactive”; in assay [5] it was “inactive”. Further, the outcome in assay [6], in assay [7] and in assay [8] was inactive. For the same compound, the AC50 in the assay with CD40, CD40 (gene 958) is 30 µM (active); in assay [7], 35.3 µM (active).

With `O=C(NCc1ncc(C(F)(F)F)cc1Cl)c1c(Cl)cccc1Cl`, the outcome in [1] is “inactive”; in [9], “inactive”; in [2] it was “inactive”; in assay [3], “inactive”; in assay [4] it was “inactive”; with CD40, CD40 (gene 958) it was “inactive”. The outcome in [5], in [6], in assay [7] and in [8] was inactive.

With `O=P(O)(O)CCC(F)(F)C(F)(F)C(F)(F)C(F)(F)C(F)(F)C(F)(F)F`, the outcome was “inactive” in assay [1]; “inactive” in assay [2]; “inactive” in [3]; “inactive” in assay [4]; “inactive” with CD40, CD40 (gene 958); “inactive” in assay [5]. Besides, the result in assay [6], in assay [7] and in assay [8] was inactive.

As to `CCCCc1oc2ccccc2c1C(=O)c1cc(I)c(OCCN(CC)CC)c(I)c1`, the AC50 is 8.7 µM (active) in assay [1]; 5.6 µM (active) in assay [9]; 11.9 µM (active) in assay [2]; 6.54 µM (active) in assay [3]; 9.85 µM (active) in assay [4]; 13.9 µM (active) in the assay with CD40, CD40 (gene 958). In addition, the half-maximal activity concentration (AC50) in [5] is 24.2 µM (active); in assay [6], 25.9 µM (active); in assay [7], 19.4 µM (active); in assay [8] it was 19.1 µM (active).

For the compound `Cc1ccc(C(=O)c2ccccc2)cc1`, the AC50 in assay [1] was 30.3 µM (active); in assay [9], 30.8 µM (active). Also, the outcome is “inactive” in assay [2]; “inactive” in [3]; “inactive” in [4]; “inactive” with CD40, CD40 (gene 958); “inactive” in assay [5]; “inactive” in [6]. For the same compound, the outcome in [7] and in assay [8] was inactive.
